Results published in PubChem BioAssay (EPA / NIEHS).
Results filed as inconclusive are left out. Active and inactive are the calls of the source. The calls were made as follows, unless noted: active = hit-call score of the fitted dose curve at least 0.9, where 1 is the maximum; inconclusive = response in the unintended direction; inactive = score below 0.9.

Key:
[1] = system: Thyroperoxidase (TPO), gene 54314; assay: CCTE_Simmons_AUR_rTPO: CCTE's Amplex UltraRed Assay for Thyroperoxidase (TPO) Inhibition, Simmons Lab (AID 2283662);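 as to AC50: potency for loss of signal meaning inhibition of peroxidase activity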
In short: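 Rat thyroid microsomes (5 ug protein) were incubated with test compound (8 concentrations, 5 nM–87.5 uM final, 0.5% DMSO), 25 uM Amplex UltraRed and 300 uM H2O2 in 200 mM phosphate buffer for 30 min at 37C in the dark; fluorescence read at 544/590 nm.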

[2] = CCTE_Simmons_CellTiterGLO_HEK293T: Viability Assessment in CCTE's Assays for Thyroperoxidase (TPO) Inhibition, Simmons Lab (AID 2283665);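 as to AC50: cells exposed to compound for 24 h before readout; actives reduce ATP signal below DMSO vehicle meaning cytotoxicity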
In short: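 Luminescent ATP readout (CellTiter-Glo, 20 min at room temperature) after 24 hr exposure of HEK293T cells to 5 nM–87.5 uM final compound; signal loss relative to DMSO vehicle indicated cytotoxicity; dichlone titrated as positive control.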

[3] = Tanguay_ZF_120hpf_TR_legacy: (Legacy) Oregon State University Tanguay Lab 120 Hour Post-fertilization zebrafish Assay for Touch Response (AID 2283667)
In short: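 Binary touch-response call at 120 hpf, analysed as gain of signal versus DMSO baseline. Wild-type 5D larvae, static exposure at 28C, 0.64% DMSO final; 5uM trimethyltin chloride as positive control.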

[4] = CEETOX_H295R_MTT_cell_viability: Viability Assessment in the CeeTox HT-H295R MTT Assay (AID 2283718; active = hit-call score of the fitted dose curve at least 0.9, where 1 is the maximum; inactive = score below 0.9;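 as to AC50: curve fitted both ways so AC50 may mark viability loss or gain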)
In short: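 Human H295R adrenal cells, prestimulated 48 h with 10 uM forskolin, were exposed 48 h to chemicals in 0.1% DMSO. Viability was measured in the same wells by MTT (0.5 mg/ml, 4 h, 37 C), absorbance 570/650 nm, as percent of controls.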

[5] = Tanguay_ZF_120hpf_ActivityScore_legacy: (Legacy) Oregon State University Tanguay Lab 120 Hour Post-fertilization zebrafish Assay Score for Activity (AID 2283742);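 as to AC50: dechorionated Tropical 5D wild-type zebrafish embryos held singly per well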
In short: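 Dechorionated 5D embryos, one per well, static exposure 6–120 hpf, 28C, sealed and dark; final DMSO 0.64% (vol/vol). Brightfield binary scoring of mortality plus 18 endpoints; gain-of-signal fit versus DMSO baseline.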

[6] = CCTE_Padilla_ZF_144hpf_TERATOSCORE: (Legacy) CCTE's 144 Hour Post-fertilization zebrafish Assay Teratoscore, Padilla Lab (AID 2283679; active = hit-call score of the fitted dose curve at least 0.9, where 1 is the maximum; inactive = score below 0.9;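 as to AC50: zebrafish embryos with chorions exposed by immersion from 6-8 hpf to 5 dpf with daily renewal; teratogenicity score from eye scoring of death hatching and malformations at 144 hpf; higher score means more developmental defects relative to DMSO baseline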)
In short: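 Larvae scored by eye at 144 hpf for death, hatching and malformations after a day in clean Hanks'. Before that, daily-renewed exposure at 80 uM (0.4% DMSO, 26C) from roughly 6-8 hpf through 5 dpf, 4 embryos per chemical.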

[7] = STM_H9_OrnithineISnorm_perc: Stemina devTOX quickPredict H9 human embryonic stem cell (hESC)-based Assay for Ornithine (ORN) Metabolite Biomarker, Normalized (AID 2283712; active = hit-call score of the fitted dose curve at least 0.9, where 1 is the maximum; inactive = score below 0.9;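 also: ornithine released into spent medium during last day measured by mass spectrometry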)
In short: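 UPLC-HRMS readout: endogenous ornithine EIC area / 13C-ORN internal standard, then % of 0.1% DMSO median. H9 hESCs (pluripotent), 72h exposure, re-dosed with fresh media q24h; last 24-h spent media, deproteinized in 40% acetonitrile.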

[8] = STM_H9_CystineISnorm_perc: Stemina devTOX quickPredict H9 human embryonic stem cell (hESC)-based Assay for Cystine (CYSS) Metabolite Biomarker, Normalized (AID 2283713; active = hit-call score of the fitted dose curve at least 0.9, where 1 is the maximum; inactive = score below 0.9)
In short: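 UPLC-HRMS read-out: endogenous cystine peak area in spent medium, normalized to isotope-labeled internal standard and to median of 0.1% DMSO controls. Pluripotent H9 cells, 72h exposure, daily medium/compound replenishment; medium from last 24h sampled.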

[9] = STM_H9_OrnCyssISnorm_ratio: Stemina devTOX quickPredict H9 human embryonic stem cell (hESC)-based Assay for Ornithine (ORN):Cystine (CYSS) Ratio (AID 2283714)
In short: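 UPLC-HRMS of spent media: ORN/CYSS ratio of internal-standard-normalized percentages, DMSO (0.1%) baseline. Pluripotent H9 hESCs, 72h exposure, daily re-dosing with fresh media; last 24h media collected.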

[10] = read-out: Cytochrome P450 (CYP24A1_1), CYP24A1 (gene 1591); assay: LTEA_HepaRG_CYP24A1_1: Life Technologies and Expression Analysis (LTEA) Assay for Cytochrome P450 (CYP24A1_1) using HepaRG (AID 2283671; active = hit-call score of the fitted dose curve at least 0.9, where 1 is the maximum; inactive = score below 0.9); settings: mRNA level, 48 h; actives raise or lower the signal
In short: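 Readout is CYP24A1 transcript level by qRT-PCR, normalized to three housekeeping genes, with gain or loss of signal fitted against 0.5% DMSO. Human HepaRG cells received compound for 48 h at up to 100 uM.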

OC12N=C(c3ccccc3)SC1Cc1cc(Cl)ccc12 (configuration not stated)
AC50 [1]: 13 µM (active) | AC50 [2]: 29.7 µM (active) | AC50 [3]: 14.9 µM (active) | outcome [4]: inactive | AC50 [5]: 32.7 µM (active)

Cc1cn([C@H]2C[C@H](N=[N+]=[N-])[C@@H](CO)O2)c(=O)[nH]c1=O
outcome [3]: inactive | outcome [6]: inactive | outcome [7]: inactive | AC50 [8]: 2.32 µM (active) | AC50 [9]: 4.02 µM (active) | outcome [5]: inactive

O=C1CCC(C2CCCCC2)CC1
outcome [1]: inactive | AC50 [2]: 43.8 µM (active) | outcome [3]: inactive | AC50 [6]: 60.4 µM (active) | outcome [5]: inactive

COc1cccc([C@H](O)C2CCN(CCc3ccc(F)cc3)CC2)c1OC
outcome [3]: inactive | AC50 [6]: 124 µM (active) | outcome [7]: inactive | AC50 [8]: 6.34 µM (active) | AC50 [9]: 10 µM (active) | outcome [4]: inactive | outcome [5]: inactive

CCCCCCCCOC(=O)c1cc(O)c(O)c(O)c1
AC50 [1]: 0.921 µM (active) | AC50 [2]: 7.69 µM (active) | outcome [3]: inactive | AC50 [6]: 1.43 µM (active) | AC50 [7]: 2.13 µM (active) | AC50 [8]: 2.47 µM (active) | AC50 [9]: 2.54 µM (active) | outcome [4]: inactive | AC50 [5]: 9.16 µM (active)

CCCOC(=O)c1cc(O)c(O)c(O)c1
AC50 [1]: 0.772 µM (active) | AC50 [2]: 22.6 µM (active) | outcome [3]: inactive | outcome [10]: inactive | outcome [5]: inactive

CCOC(=O)O[C@H](C)OC(=O)c1ccc2c(c1)cc(C(=O)NC1CCN(C(C)C)CC1)n2Cc1cc(-c2ccc(Cl)s2)on1
AC50 [1]: 9.93 µM (active) | AC50 [2]: 2.11 µM (active) | outcome [3]: inactive | AC50 [6]: 4.27 µM (active) | outcome [7]: inactive | outcome [8]: inactive | AC50 [5]: 34.8 µM (active)

Oc1ccc2ccccc2c1
AC50 [1]: 3.13 µM (active) | outcome [2]: inactive | AC50 [3]: 33.6 µM (active) | AC50 [6]: 57.1 µM (active) | outcome [4]: inactive | AC50 [5]: 36.6 µM (active)

C[C@]12CC[C@@H]3c4ccc(O)cc4CC[C@H]3[C@@H]1CC[C@H]2O
AC50 [1]: 4.06 µM (active) | outcome [2]: inactive | outcome [3]: inactive | outcome [10]: inactive | AC50 [6]: 15 µM (active) | outcome [4]: inactive | outcome [5]: inactive

CC/C(=C(/CC)c1ccc(O)cc1)c1ccc(O)cc1
AC50 [1]: 5.22 µM (active) | AC50 [2]: 8.59 µM (active) | AC50 [6]: 5.03 µM (active) | outcome [7]: inactive | outcome [8]: inactive | outcome [9]: inactive | AC50 [4]: 24.4 µM (active) | AC50 [5]: 28.5 µM (active)

Cc1occc1C(=O)Nc1ccc(C(=O)N2CCC(F)(F)/C(=C\C(=O)N3CCC(N4CCCCC4)CC3)c3ccccc32)cc1
outcome [3]: inactive | outcome [10]: inactive | outcome [6]: inactive | outcome [5]: inactive

CCCCCCCCCCCCO
outcome [3]: inactive | outcome [10]: inactive | AC50 [6]: 62.8 µM (active) | outcome [5]: inactive

CN(C)c1ccc(C(=C2C=CC(=[N+](C)C)C=C2)c2ccc(N(C)C)cc2)cc1
AC50 [1]: 15.9 µM (active) | AC50 [2]: 0.955 µM (active) | outcome [3]: inactive | AC50 [6]: 0.477 µM (active) | AC50 [7]: 0.592 µM (active) | AC50 [8]: 0.817 µM (active) | AC50 [9]: 0.723 µM (active) | AC50 [5]: 1.66 µM (active)

CCN(Cc1cccc(S(=O)(=O)O)c1)c1ccc(C(=C2C=CC(=[N+](CC)Cc3cccc(S(=O)(=O)O)c3)C=C2)c2ccccc2S(=O)(=O)[O-])cc1
AC50 [1]: 19.2 µM (active) | AC50 [2]: 4.21 µM (active) | outcome [3]: inactive | outcome [6]: inactive | outcome [5]: inactive

O=C1c2ccccc2C(=O)N1CCc1noc(-c2ccc(CN3CCCCCC3)s2)n1
outcome [3]: inactive | outcome [10]: inactive | AC50 [6]: 20.2 µM (active) | outcome [4]: inactive | outcome [5]: inactive

NCc1cccc(C2CCN(C(=O)c3ccc(C#Cc4ccccc4F)o3)CC2)c1
outcome [1]: inactive | AC50 [2]: 9.98 µM (active) | outcome [3]: inactive | AC50 [6]: 14.5 µM (active) | AC50 [5]: 31.6 µM (active)

Cc1c2ccccc2c(C)c2c1ccc1ccccc12
outcome [1]: inactive | AC50 [2]: 17.2 µM (active) | outcome [3]: inactive | AC50 [6]: 4.42 µM (active) | outcome [7]: inactive | AC50 [8]: 5 µM (active) | AC50 [9]: 5 µM (active) | outcome [4]: inactive | AC50 [5]: 8.83 µM (active)

CC(=O)N1CCN(c2ccc(OC[C@H]3CO[C@](Cn4ccnc4)(c4ccc(Cl)cc4Cl)O3)cc2)CC1
AC50 [1]: 19.2 µM (active) | AC50 [2]: 1.26 µM (active) | outcome [3]: inactive | AC50 [6]: 14.3 µM (active) | AC50 [7]: 8.18 µM (active) | AC50 [8]: 1.58 µM (active) | AC50 [9]: 2.35 µM (active) | outcome [4]: inactive | outcome [5]: inactive

CC(C)(C)c1csc(-c2cc3cc(OCc4ccccc4CC(=O)O)ccc3o2)n1
AC50 [1]: 43.8 µM (active) | AC50 [2]: 22.4 µM (active) | outcome [3]: inactive | outcome [10]: inactive | AC50 [6]: 1.71 µM (active) | AC50 [5]: 27.1 µM (active)

CC1(C)NC(=O)N(c2ccc([N+](=O)[O-])c(C(F)(F)F)c2)C1=O
AC50 [6]: 17.2 µM (active) | outcome [5]: inactive

CC(O)CC(C)(C)O (configuration not stated)
outcome [6]: inactive | outcome [5]: inactive

O=C(O)c1ccccc1C(=O)OCc1ccccc1
outcome [3]: inactive | outcome [4]: inactive | outcome [5]: inactive
